For experiment [1], the target named is Cellular tumor antigen p53 (Homo sapiens) (UniProt P04637). As to the kind of experiment: Primary qHTS for small molecule compounds that upregulate eGFP-tagged delta133p53alpha (in N-terminal) cells. (AID 2060322).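 For activation: series mostly up to about 56 µM; 0% = DMSO vehicle and 100% = reference activator.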 Note: nearly all actives have a fitted effect of over 75% in size. Note: potency is the fitted concentration of half-maximal effect. As to conditions: NCI-H358 eGFP-delta133p53alpha fluorescence, 24 h; activation: hits give high values. The essentials:
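NCI-H358 cells pre-induced 24 h with 10 ng/ml doxycycline to express N-terminal eGFP-delta133p53alpha, then dosed 24 h at 37C without doxycycline; fixed, Hoechst-stained, GFP intensity by laser scanning cytometry, normalized to DMSO (0%) and 57.5 uM 5-azacytidine (100%).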

In experiment [2] the target is Aldehyde dehydrogenase, mitochondrial (Homo sapiens) (UniProt P05091). As to the kind of experiment: qHTS for Inhibitors of the Aldehyde Dehydrogenase Family (ALDH2) Primary screen (AID 2061308).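 Note: plate controls were vehicle for no effect and reference inhibitor for full effect; nearly all actives have a fitted effect of over 55% in size.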 A general note: Quantitative high-throughput screening tests each substance at several concentrations.
For experiment [3], the target named is Retinaldehyde dehydrogenase 3 (Homo sapiens) (UniProt P47895). As to the kind of experiment: qHTS for Inhibitors of the Aldehyde Dehydrogenase Family (ALDH1A3) Validation screen (AID 2061312). Note: % is set by controls: 0 for no effect and ±100 for the full control effect; nearly all actives have a fitted effect of over 45% in size.
Experiment [4] shares this target. As to the kind of experiment: qHTS for Inhibitors of the Aldehyde Dehydrogenase Family (ALDH1A3) Primary screen (AID 2061315).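 Note: plate controls were DMSO vehicle for no effect and reference inhibitor for full effect.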

Where “and” joins values, the source holds several entries; their conditions need not be identical. Identical values can stand only once. Inconclusive results are not listed. Values without a mark were called inactive. Calls of active or inactive are those of the source. Calls come from the whole dose curve; as a rule, active = well fitted curve in the direction sought with a large enough effect; inconclusive = small, poorly fitted or top-dose-only effect, or another doubt; inactive = no such curve, though single readings can be large; an effect the other way counts as inactive or inconclusive.

Sequence of Cellular tumor antigen p53 (Homo sapiens) (P04637 whole entry, looked up): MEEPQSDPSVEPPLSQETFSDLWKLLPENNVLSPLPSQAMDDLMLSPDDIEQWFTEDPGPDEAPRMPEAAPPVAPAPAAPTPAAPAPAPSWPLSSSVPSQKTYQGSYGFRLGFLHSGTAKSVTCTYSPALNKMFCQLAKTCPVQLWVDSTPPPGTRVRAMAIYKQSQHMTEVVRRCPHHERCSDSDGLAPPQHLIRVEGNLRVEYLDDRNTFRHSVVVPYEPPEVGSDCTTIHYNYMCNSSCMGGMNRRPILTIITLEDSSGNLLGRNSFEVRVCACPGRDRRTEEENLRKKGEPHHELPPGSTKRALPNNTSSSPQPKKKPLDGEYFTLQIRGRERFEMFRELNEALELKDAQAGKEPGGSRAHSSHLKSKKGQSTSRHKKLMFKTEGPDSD

As for `CC(C)c1nnc(-c2ccc(-c3ccccc3)nc2)n1-c1cccc2nonc12`, the activation in experiment [1] was -5.73%. Also, the Potency result in experiment [2], in experiment [3] and in experiment [4] was “inactive” in each case.

For the molecule `Cc1cc(OCCN2CCOCC2)nn1-c1ccc2ccccc2c1`, the activation in experiment [1] was 4.3%. In addition, the Potency entry in experiment [2], in experiment [3] and in experiment [4] was “inactive” each time.

Turning to `Cc1ccc(NC(=O)C(=O)NC2CC(C)(C)NC(C)(C)C2)cc1`, the activation in experiment [1] was -13.4%. The Potency result in experiment [2], in experiment [3] and in experiment [4] was “inactive” throughout.

Regarding `CN(C)S(=O)(=O)c1ccc(NC(=S)N2CCC(C(O)(c3ccccc3)c3ccccc3)CC2)cc1`, the activation in experiment [1] is -6.68%. The Potency entry in experiment [2], in experiment [3] and in experiment [4] was “inactive” each time.

`Cc1occc1C(=O)n1ccnc1`: the activation in experiment [1] is 1.43%. For the same molecule, the Potency entry in experiment [2], in experiment [3] and in experiment [4] was “inactive” throughout.

For the molecule `CN(C)CCC[C@]1(c2ccc(F)cc2)OCc2cc(C#N)ccc21`, in experiment [1], the activation is 0.477%. The Potency entry in experiment [2], in experiment [3] and in experiment [4] was “inactive” each time.

Take `COc1ccc(C(=O)N(CCC(C)C)Cc2nc(C)c(C)n2Cc2ccccc2C)c(OC)c1`: the activation in experiment [1] is 11.5%. Moreover, the Potency result in experiment [2], in experiment [3] and in experiment [4] was “inactive” throughout.

In the case of `COc1ccc(CCc2nc3cc(-c4c(C)noc4C)ccc3n2C[C@H](C)N2CCOCC2)cc1Cl`, in experiment [1], the activation was 20.1%. Moreover, the Potency result in experiment [2], in experiment [3] and in experiment [4] was “inactive” each time.

For the molecule `CCCCC(=O)N1c2ccccc2NC2=C(C(=O)CCC2)C1c1ccccc1Cl` (stereo not given), the activation in experiment [1] was -4.77%. In addition, the Potency result in experiment [2], in experiment [3] and in experiment [4] was “inactive” throughout.

`COc1ccc(C#Cc2ccc(C(=O)N3CCC[C@@H](CO)C3)cc2)cc1`: the activation in experiment [1] is -13.8%. For the same molecule, the Potency result in experiment [2], in experiment [3] and in experiment [4] was “inactive” in each case.

Turning to `CCOC(=O)c1ccc(NC2CCCCC2)c(N)c1`, the activation in experiment [1] is -6.21%. Moreover, the Potency result in experiment [2], in experiment [3] and in experiment [4] was “inactive” throughout.

As to `COc1cc(N2CCOCC2)ccc1NC(=O)c1csc(-c2cccnc2)n1`, the activation in experiment [1] was 24.8%. For the same molecule, the Potency entry in experiment [2], in experiment [3] and in experiment [4] was “inactive” in each case.

On to `O=C(O)CCc1ccc(NCc2cccc3c2CCCN3CCOc2ccccc2)cc1F`, for which the activation in experiment [1] was 2.39%. The Potency result in experiment [2], in experiment [3] and in experiment [4] was “inactive” in each case.

In the case of `O=S(=O)(Cc1ccccc1)Nc1ccc(-c2ccc3c(cnn3-c3ccc(F)cc3)c2)c(C(F)(F)F)c1`, the activation in experiment [1] is -1.91%. In addition, the Potency entry in experiment [2], in experiment [3] and in experiment [4] was “inactive” in each case.

On to `O=C(c1cn(Cc2cncn2Cc2ccc(Br)cc2)cc1-c1cccc2ccccc12)N1CCOCC1`, for which the Potency in experiment [1] was 26.9 µM (active). Further, the Potency result in experiment [2], in experiment [3] and in experiment [4] was “inactive” in each case.

On to `COc1ccccc1N1CCN(c2ncnc3n[nH]c(Br)c23)CC1`, for which the activation in experiment [1] was 20.5%. Also, the Potency entry in experiment [2], in experiment [3] and in experiment [4] was “inactive” each time.

On to `CN(C)C(=O)C(O)C(Cc1ccccc1)NC(=O)c1cc2cc(Cl)ccc2[nH]1` (stereo not given), for which the activation in experiment [1] was -1.43%. The Potency entry in experiment [2], in experiment [3] and in experiment [4] was “inactive” throughout.

As for `CC(C)CCNc1ncccc1C(=O)N1CCN(Cc2ccccc2)CC1`, the activation in experiment [1] was -4.3%. The Potency entry in experiment [2], in experiment [3] and in experiment [4] was “inactive” each time.

For the molecule `COc1ccc(N2CCOCC2)c2sc(NC(=O)N3CCC(C)(O)CC3)nc12`, the activation in experiment [1] was -5.25%. Also, the Potency result in experiment [2], in experiment [3] and in experiment [4] was “inactive” throughout.

Take `Cc1cc(-c2nncc3c(C(C)(C)C)c(OCc4ncnn4C)nn23)no1`: the activation in experiment [1] is 6.68%. Moreover, the Potency entry in experiment [2], in experiment [3] and in experiment [4] was “inactive” each time.

On to `CC(=O)NC1=NN(C(C)=O)C(C)(c2ccccc2)S1` (stereo not given), for which the Potency in experiment [1] is 12 µM (active). Further, the Potency result in experiment [2], in experiment [3] and in experiment [4] was “inactive” each time.

For the molecule `CC(=O)Nc1cccc(Nc2ncnc(N3CCC(OCc4ccc(OC(F)(F)F)cc4)CC3)n2)c1C`, the activation in experiment [1] is -6.21%. Besides, the Potency result in experiment [2], in experiment [3] and in experiment [4] was “inactive” in each case.

With `CS(=O)(=O)Nc1ccc2oc3c(OC(F)F)ccc(C(=O)Nc4c(Cl)cncc4Cl)c3c2c1`, in experiment [1], the activation was 22%. The Potency result in experiment [2], in experiment [3] and in experiment [4] was “inactive” in each case.

Turning to `CC1(C)CCC(C)(C)c2cc([C@@H](O)C(=O)Nc3ccc(C(=O)O)cc3F)ccc21`, in experiment [1], the activation is -4.77%. Also, the Potency result in experiment [2], in experiment [3] and in experiment [4] was “inactive” throughout.

Turning to `COc1ccc(N2CCN(C(=O)c3cc4c(s3)-c3ccccc3S(=O)(=O)C4)CC2)cc1`, the activation in experiment [1] is -13.8%. Further, the Potency entry in experiment [2], in experiment [3] and in experiment [4] was “inactive” throughout.

`O=C(Nc1ccc(N2CCC(C(=O)N3CCOCC3)CC2)cc1)c1cnc(Oc2ccccc2)nc1`: in experiment [1], the activation is -2.39%. In addition, the Potency entry in experiment [2], in experiment [3] and in experiment [4] was “inactive” each time.

`CN(C)c1nc(Cc2ccc(NC(=O)c3ccc(C(F)(F)F)cc3)cc2)nc(N(C)C)c1CC(=O)O`: the activation in experiment [1] is -14.6% and -1.43%. Besides, the Potency result in experiment [2], in experiment [3] and in experiment [4] was “inactive” each time.

Consider `CCCn1c(=O)c2[nH]c(-c3ccc(OCC(=O)O)cc3)nc2n(CCC)c1=O`, for which the activation in experiment [1] was -5.73%. The Potency result in experiment [2], in experiment [3] and in experiment [4] was “inactive” in each case.

Regarding `C[C@H](Oc1cc(-c2cnn(C3CCNCC3)c2)cnc1N)c1c(Cl)ccc(F)c1Cl`, in experiment [1], the activation was 14.8%. Besides, the Potency entry in experiment [2], in experiment [3] and in experiment [4] was “inactive” throughout.

Take `COc1cc(C(=O)NCC2(N(C)C)CCCC2)cc(OC)c1OCc1ccccc1`: the activation in experiment [1] is -8.11%. Also, the Potency entry in experiment [2], in experiment [3] and in experiment [4] was “inactive” each time.

Values taken from PubChem BioAssay (NCATS).
